Screens deposited in PubChem by The Scripps Research Institute Molecular Screening Center.
Hits are enriched below; roughly 3.5% of the tested compounds scored in any of these assays.
FBW7 act – FBW7 E3 ligase activators, primary screen, biochemical, AlphaScreen, human | normalized activity (activation), % at 26.1 µM | F-box/WD repeat-containing protein 7 (Homo sapiens), Q969H0 | hit rate 0.13% among 650,000 | AlphaScreen FBW7–phospho-cyclin E peptide binding, activator screen; in the data active = normalized activity above about 1.9%;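 also: purified mutant Fbw7 with reduced substrate affinity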
MITF primary – MITF inhibitors, primary screen, biochemical, AlphaScreen, human | AlphaScreen MITF homodimerization, bead proximity signal | inhibition, % at 2.6 µM | hit rate 0.91% among 650,000 | AID 1259374, 2018; in the data active = inhibition above about 50%;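 also: 0% = vehicle wells with protein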
Target sequence (O75030 whole entry, looked up): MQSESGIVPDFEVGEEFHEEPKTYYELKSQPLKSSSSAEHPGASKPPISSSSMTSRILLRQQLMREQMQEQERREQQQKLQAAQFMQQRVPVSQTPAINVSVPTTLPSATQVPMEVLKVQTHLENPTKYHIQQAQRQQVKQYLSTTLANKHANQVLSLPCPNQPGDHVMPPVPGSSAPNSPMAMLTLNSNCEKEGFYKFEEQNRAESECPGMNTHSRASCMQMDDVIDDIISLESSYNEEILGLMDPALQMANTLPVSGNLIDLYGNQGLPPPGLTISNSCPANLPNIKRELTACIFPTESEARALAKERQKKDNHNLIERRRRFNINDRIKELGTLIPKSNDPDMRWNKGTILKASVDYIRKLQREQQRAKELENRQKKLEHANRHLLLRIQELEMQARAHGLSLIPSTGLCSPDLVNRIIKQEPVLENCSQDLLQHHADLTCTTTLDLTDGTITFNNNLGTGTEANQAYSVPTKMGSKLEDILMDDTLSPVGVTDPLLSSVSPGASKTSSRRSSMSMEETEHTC
GPR151 ag – activators of human GPR151, primary screen, cell-based, PathHunter beta-arrestin, luminescence; PathHunter beta-arrestin GPR151 cells; activation, % at 11.2 µM; hit rate 1% among 650,000; AID 1508602, 2020; in the data active = activation above about 4.9%;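 also: 0% = median of compound wells and 100% = cells with positive control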
TEAD-YAP inh – TEAD-YAP interaction inhibition, primary screen, TEAD-YAP interaction inhibitor project, luminescence, HEK-TIYL cells; TEAD-Gal4/YAP UAS-luciferase luminescence; inhibition, % at 9.12 µM; hit rate 1.4% among 640,000; AID 1259422, 2018; in the data active = inhibition above about 32%;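 also: 0% = median of test compound wells and 100% = reference inhibitor wells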
* hit, by the source's call.

SMILES	FBW7 act	MITF primary	GPR151 ag	TEAD-YAP inh
COc1ccc(N2C(=O)/C(=C\c3ccc([N+](=O)[O-])o3)C(=O)NC2=S)cc1	0	79*	-1	5
COc1ccc(CCNC(=O)c2sc3ncnc(N4CCN(c5ccccn5)CC4)c3c2C)cc1OC	0	-5	0	70*
Cc1cc(Br)ccc1S(=O)(=O)N1CCOCC1	0	3	0	-7
CC(=O)NC(c1ccc(F)cc1)c1ccc2cccnc2c1O (configuration not stated)	-2	44	-1	85*
Cc1ccccc1C1CC(=O)Nc2ccc3ccccc3c21 (configuration not stated)	0	1	-2	38*
CN1C(=O)N(C)C2C1NNC(=S)N2C (configuration not stated)	0	11	-1	61*
CC(=O)Nc1ccc(S(=O)(=O)N2CCN(Cc3ccccc3[N+](=O)[O-])CC2)cc1	0	-5	1	3
COc1ccccc1CNc1ccc(C(=O)Nc2ccc(C)cc2C)cc1[N+](=O)[O-]	1	7	2	57*
COC(=O)c1cc(OC)c(OC)cc1NC(=O)c1ccc(OC)c([N+](=O)[O-])c1	0	1	1	3
Cc1ccn2cc(-c3ccccc3Br)nc2c1	0	6	-6	33*
COc1ccc(OC)c(/C=C2/N=C(c3cccc([N+](=O)[O-])c3)OC2=O)c1	1.9*	15	1	3
O=C(CN(C(=O)C(=O)Nc1ccc2c(c1)OCCO2)N1CCOCC1)NC1CCCC1	0	-5	0	-3
COc1ccc(CSc2n[nH]c(C)n2)cc1Br	0	5	-1	34*
COCCn1c(=NC(=O)c2cc(OC)c(OC)c(OC)c2)sc2cc(OC)ccc21	0	11	0	1
COc1cc(C(c2sc3nc(C)nn3c2O)N2CCC(C)CC2)cc(OC)c1OC (configuration not stated)	0	4	1	-2
NS(=O)(=O)c1ccc(CNc2ccc3ncc(-c4ccccc4F)n3n2)cc1	0	17	0	34*
N#C/C(=C\c1ccc(O)c(O)c1)C(=O)c1ccc(O)c(O)c1	0	86*	0	5
CC(C)n1cnc2c(NCCc3ccc(O)cc3)nc(-c3ccc(C(N)=O)cc3)nc21	0	15	-1	52*
O=[N+]([O-])c1cc(CN2CCC(c3ccccc3)C2)c(O)c2ncccc12 (configuration not stated)	-1	55*	2	32*
N#Cc1c(N)nc2sc(C(N)=O)c(N)c2c1-c1cccs1	0	-8	0	42*
Cc1cc(Cl)ccc1OCC(=O)Nc1ccccn1	0	12	-1	67*
CCOC(=O)N1CCC(n2c(SCC(=O)Nc3nccs3)nc3ccccc3c2=O)CC1	0	-1	1	1
CCOC(=O)CC1=C(C(=O)OCC)C(c2ccccc2[N+](=O)[O-])C(C#N)=C(N)O1 (configuration not stated)	0	11	-1	4
COc1cccc(NC(=O)N2CCC3(CC2)NCCc2c3[nH]c3ccc(Cl)cc23)c1	0	15	0	48*
CC(C)(C)c1ccc(Oc2coc3cc(OC(=O)c4cncc(Br)c4)ccc3c2=O)cc1	0	-6	1	13
SMILES	FBW7 act	MITF primary	GPR151 ag	TEAD-YAP inh
CCOC(=O)CSc1nc2c(sc3cccc(F)c32)c(=O)n1-c1ccc(C)cc1	0	-10	-2	-4
Cc1cccc(OCC(=O)Nc2sc3c(c2C(N)=O)CCCC3)c1	0	-7	2	53*
COc1ccc(COC(=O)c2cccc(S(=O)(=O)NCc3ccccc3)c2)cc1F	0	-3	1	45*
CC(=O)NCC1(c2ccccc2)SC(NC(C)=O)=NN1C(C)=O (configuration not stated)	0	16	0	60*
O=C(Nc1ccc(N2CCOCC2)cc1)c1cccc(-n2cc(-c3nc4ccccc4o3)cn2)c1	2.4*	-5	-1	-6
Cc1ccccc1-n1nc2c(c1NC(=O)c1cc([N+](=O)[O-])ccc1Cl)CS(=O)(=O)C2	0	-19	3	67*
Clc1ccccc1CN1CCN(c2ncccn2)CC1	0	21	0	-4
CCCCOc1cc(Br)c(CNC(CC)CO)cc1OC (configuration not stated)	1	0	-1	-9
O=C(c1ccccc1Br)N1N=C2CCCCC2C1(O)C(F)(F)F (configuration not stated)	1	16	3	3
Cc1cc2nc3ccc(N(C)C)cc3nc2cc1N	0	58*	-6	32*
CCCCN(C)c1ccc(C(=O)OC)cc1NC(=S)Nc1cccc(OC)c1	0	9	-1	-18
O=C(c1cc2c(ccc3ccccc32)oc1=O)N1CCCC1	3.2*	2	0	-3
CC(c1ccccc1)N1CC(O)=C(c2nc3ccccc3[nH]2)C1=N (configuration not stated)	0	-1	1	55*
COc1ccc(Cc2noc(-c3ccc([N+](=O)[O-])o3)n2)cc1OC	0	21	0	67*
O=C(CC(NS(=O)(=O)c1ccc(Br)cc1)c1ccco1)NCc1ccco1 (configuration not stated)	0	19	1	2
CCc1ccc(-n2c(C)cc(/C=C3/C(=N)N4C=CSC4=NC3=O)c2C)cc1	0	14	0	-4
Oc1ccc(-c2csc(Nc3ccccc3)n2)cc1O	0	66*	1	-15
CCOC(=O)c1c(NC(=O)c2cccs2)sc(C(=O)Nc2ccccc2OC)c1C	0	3	0	-2
CC1=C(C(N)=O)C(c2ccccc2Cl)NC(=O)N1 (configuration not stated)	0	9	0	-3
O=C(Nc1cccc(OC(=O)c2cc(S(=O)(=O)N3CCCCCC3)ccc2Cl)c1)c1ccccc1	0	-5	0	-3
CCCCN1C(=O)C2C(C(=O)Nc3ccc(Cl)c(Cl)c3)C3(C)C=CC2(O3)C1C(=O)NC1CCCCC1 (configuration not stated)	0	-12	0	2
CCCN(CCC)Cc1c(C(=O)N/N=C/c2ccc(O)cc2O)nnn1-c1nonc1N	0	36	0	71*
O=C1c2ccccc2S(=O)(=O)N1CC(Br)C(Br)CCl (configuration not stated)	0	-19	3	-7
CCC(C(=O)N/C(N)=N/c1nc2ccccc2o1)N1C(=O)c2ccccc2C1=O (configuration not stated)	-1	24	-2	3
